Molecules are shown by their SMILES. In all, about 68,000 compounds went through this assay and about 2,700 (4%) showed an effect of 50% or more. The entries come from a sample that favours strong results as a whole.

This assay concerns Plasmodium berghei. As to the kind of experiment: Screen against P. berghei liver stage (PbLuc), transformed with Luciferase, at 2uM. The format is functional, HepG2. To be noted: tested at 2 uM.
As for `COc1ncc(C2(O)CCN(Cc3ccc(F)c(F)c3)CC2)c(OC)n1`, the INHIBITION turned out to be 10.83%.
For `Cc1ncnc2c1CCN(C(=O)c1ccoc1)CC2` the value was 33.47%; for `COc1ccccc1OC1(C(=O)O)CCN(c2nccnc2C)CC1`, 1.34%; for `Cc1nc(CN2CCCC(Cn3cc(CCO)nn3)C2)c2ccccn12` (configuration not stated), -27.82%.
Then `CC(C)(C)c1cnc(CN2C(=O)CC3(CCSC3)C2=O)o1` (configuration not stated), with 53.99%; and `N#Cc1nc(COc2ccc3c(c2)OCO3)oc1N1CCCCCC1`, with 18.85%.
Then `CC(C)C(=O)NCc1ccccc1NS(=O)(=O)c1ccccc1`, with -1.56%; and `CCC1CN(CC(=O)NCCC#N)CCO1` (configuration not stated), with 21.72%.
As to `CC(CC(=O)Nc1ncn(CC(=O)NCc2ccccc2)n1)C1CC1` (configuration not stated), the INHIBITION is recorded as -1.21%.
As to `Cc1ccc(C2COCCN2C(=O)c2ccc(N(C)C)cc2)o1` (configuration not stated), the INHIBITION came out at 30.73%.
For `O=C(NCC1(Sc2ccccc2)CC1)c1cc[nH]n1`, the INHIBITION is recorded as 32.51%.
For `CN1CCCC(c2cccc(-c3cccc(Cl)c3)n2)C1` (configuration not stated) the value was 51.5%; for `Cc1nnc2n1CCN(C(C(=O)N1CCCCC1)c1ccccc1)C2` (configuration not stated), -40.65%.
Turning to `CCCn1nnnc1CN(C)C(C)c1ccc(C)cc1` (configuration not stated), the INHIBITION came to 67.28%.
For `CC(C)c1n[nH]c(C(=O)Nc2cc[nH]n2)c1Br` the value was 11.18%; for `CN(Cc1cccnc1)CC1CCCN1c1cccnn1` (configuration not stated), 33.31%.
For `O=C1COC2(CCN(CC3CC3)CC2)CN1c1cncnc1` the value was -59.44%.
With `O=c1[nH]c(NCCO)nc2c1C1(CCCC1)Cc1ccccc1-2`, the INHIBITION is given as -29.21%.
Then `Cc1cccc(CN2CC[C@H]3[C@H]2CCN3C(=O)c2cnn(C)c2)n1`, with 51.4%; and `CCN1C[C@@H]2C[C@H](C(=O)Nc3ccccc3)[C@H](C1)O2`, with 37.65%; and `OCCOCCN1CCCC1c1cccc(Cl)c1` (configuration not stated), with -17.64%.
Then `CCCOC(C)Cn1ccc2[nH]c(=O)c(C#N)cc2c1=O` (configuration not stated), with 59.1%; and `Cc1cccc(C(=O)N2CCc3c(CN(C)C)nn(C)c3C2)n1`, with -27.08%; and `Cc1cc(CNCC2CNc3ccnn3C2)no1` (configuration not stated), with -10%.
Consider `CCC(C)[C@H](NC(=O)c1ccc(F)cc1-n1cnnn1)C(=O)OC` (some centres not stated), for which the INHIBITION was 24.67%.
Turning to `Cc1ncsc1CNC(=O)N1CCN(Cc2ccccc2)CC1C` (configuration not stated), the INHIBITION came out at 51.4%.
Take `C=C(C)COc1cccc(CN(CC)Cc2noc(C)n2)c1`: the INHIBITION was 36.28%.
For `CCc1nsc(N2CCN(C(=O)COc3ccccc3)CC2)n1` the value was 61.82%.
Then `CC(C)c1noc(CS(=O)(=O)CC(=O)NCc2ccccc2)n1`, with 66.33%; and `CC(C)N1CCN(CCn2cnc3c(F)cccc3c2=O)CC1`, with -13.34%.
`COC1CN(C(=O)NC2CCCC2)CCC(=O)N(C)c2ccccc21` (configuration not stated): the INHIBITION is 15.96%.
For `COCCN1CCOCC12CCN(C(=O)c1ccoc1)CC2` the value was 52.62%.
For `CCCSCC(=O)N1C[C@@H]2CC[C@H]1CN(Cc1cccnc1)C2` the value was 16.1%; for `O=S1(=O)COCCN1Cc1ccc(F)c(F)c1`, 22.52%.
For `COCC1CCN(S(=O)(=O)c2ccc(C(=O)NCC(F)F)cc2)C1` (configuration not stated) the value was 15.44%; for `CC(C)(C)SCC(=O)NC(C)(C(N)=O)c1cccc(Cl)c1` (configuration not stated), -20.64%.
As for `CCN(CC)C(=O)N1CCN(Cc2cnc(C)nc2)[C@H]2CS(=O)(=O)C[C@H]21`, the INHIBITION is 29.51%.
Turning to `Cc1nc(C)n(CC2CN(CCOc3ccc(C#N)cc3)CCO2)n1` (configuration not stated), the INHIBITION was 50.05%.
For `Cc1cc(C(=O)N2CCCCC2c2nc3cc(F)ccc3[nH]2)no1` (configuration not stated) the value was 33.92%.
Then `O=C(c1cccnc1)N1CCC(Oc2cccc(C(F)(F)F)c2)CC1`, with 45.82%; and `Cc1ccc(NS(=O)(=O)C=c2[nH]c(=O)n3cccc3c2=O)cc1`, with -68.56%; and `N#Cc1ccc(CNCC2CCN(CCO)CC2)cc1`, with 1.07%.
With `CCOc1ncccc1CNC(=O)c1cc(C)on1`, the INHIBITION is 22.75%.
On to `CN(Cc1ccco1)C[C@H]1OC[C@@H]2CCN(Cc3ccccn3)C[C@@H]21`, for which the INHIBITION is recorded as -1.63%.
For `Cc1nc(N2CCN(C(=O)c3ccsc3)CC2)c2cnn(C)c2n1` the value was 42.11%; for `Cc1cc(C)n(C2CCCN(C(=O)CCCc3ccccn3)C2)n1` (configuration not stated), -5.15%.
Take `COCCN1CCC2(CC1)CN(C(=O)c1ccco1)CCO2`: the INHIBITION is 45.22%.
Then `CC(=O)NCCNC(=O)Nc1ccc(C)cc1OCc1ccccc1`, with 3.22%; and `CCC(O)CN1CCN(C(=O)c2ccn(-c3ccccc3)n2)CC1` (configuration not stated), with 14.97%; and `O=C(c1ccc(F)c(F)c1)N1CCC[C@]2(C[C@@H](OCC3CC3)CO2)C1`, with 13.04%.
Then `COC(=O)Cn1ccc(NS(=O)(=O)c2ccc3c(c2)CCC3)n1`, with 53.98%.
For `Cc1noc(CCCC(=O)NC(C)c2cccnc2)n1` (configuration not stated) the value was -19.76%; for `CCc1cnc(C)nc1NCC(O)CN1CCCCCC1` (configuration not stated), 80.68%.
Take `Cc1ncc(S(C)(=O)=O)c(N(C)CCCc2cnn(C)c2)n1`: the INHIBITION is 13.95%.
In the case of `CCOc1ncccc1C(=O)N1CCC(Nc2ccc(C)nn2)CC1`, the INHIBITION was -23.94%.
Then `Cc1ccc(C(=O)N2CCN(C(=O)C(C)n3ccnc3)CC2)cc1F` (configuration not stated), with 38.65%; and `Cc1nc(NC(=O)c2c(-n3cnnn3)sc(C)c2C)sc1C`, with 60.67%.
For `CSCCC(=O)N1CCN(CC(O)C(C)(C)C)CC1` (configuration not stated) the value was 32.1%; for `CC1=Nc2c(c(O)nn2C2CCOCC2)C(c2cccnc2)S1` (configuration not stated), 18.76%.
For `CCOc1ccc(N(CC(=O)c2ccccc2)C2=NCCCCC2)cc1` the value was 20.74%; for `CN(C)C(=O)[C@@H]1C[C@@H]2CCN(Cc3ccncc3)C[C@@H]2O1`, 37.6%; for `Cc1cccc(-n2nc(CC(C)C)nc2CS(C)(=O)=O)c1`, 3.92%.
In the case of `Cn1ccnc1-c1ccc(NCc2cn3c(n2)SCC3)nn1`, the INHIBITION worked out at -75.92%.
Turning to `CN(C)C(=O)CN1C[C@H]2CC[C@@H](C1)N(Cc1ccccc1OCCO)C2`, the INHIBITION worked out at 5.28%.
For `Cc1cc(C)n(CC2CCCN2C(=O)c2cccc3c2OCCO3)n1` (configuration not stated) the value was 50.75%; for `CCCn1cc(C(=O)NC(C)c2c(C)nn(CC)c2C)c(C)n1` (configuration not stated), 51.19%; for `N#Cc1cccc(CN2Cc3nccn3CC(COCC3CC3)C2)c1` (configuration not stated), -17.39%.
For `Cc1nc(-c2ccco2)ccc1C(=O)NCCCN1CCOCC1`, the INHIBITION stood at -48.23%.
For the molecule `COc1ccc(CN2CCC3(CC2)CCN(c2cnn(C)c2)C3=O)cc1`, the INHIBITION worked out at 65.32%.
For `CN1CCCN(C(=O)NCc2ccccc2Cn2cncn2)CC1`, the INHIBITION is reported as 28.62%.
For `CC(C)=CCN1CCN(C(=O)COc2ccccc2)[C@H]2CS(=O)(=O)C[C@H]21` the value was 41.68%.
For `CN(Cc1cccnc1)C[C@@H]1OC[C@H]2CN(Cc3ccoc3)CC[C@H]21` the value was 55.7%; for `O=C1CC(c2ccc(Cl)c(Cl)c2)c2c(n3ccsc3nc2=O)N1` (configuration not stated), 24.44%; for `COCCNc1nc2c(c(NCCc3cccs3)n1)CCNCC2`, -15.37%.
Turning to `COCCN1C[C@@H]2CC[C@H]1CN(Cc1ccc3ccccc3n1)C2`, the INHIBITION was 50.32%.
For `CC(C)c1nc(CN(C)C2CCN(Cc3nnc(C4CC4)o3)C2)no1` (configuration not stated) the value was 37.9%.
For `Cc1ccc(CN2CCn3c(CN(C)C(C)C)cnc3C2)s1` the value was 18.2%; for `Cc1cccc(C(=O)N2CC[C@H]3C[C@@H](C)O[C@@H]3C2)n1`, 1.29%.
Then `c1ccc(CN2C[C@H]3CC[C@@H](C2)N(Cc2nnc(C4CC4)o2)C3)cc1`, with -14.49%; and `COc1cccc(CC(=O)N2CCCC(n3nc(C)cc3C)C2)c1` (configuration not stated), with 62.75%; and `COc1ccc(CC(C)(O)CNC(=O)NCc2cccs2)cc1` (configuration not stated), with 45.62%.
On to `Cc1cccc(C(=O)Nc2ccc(OC3CCN(C)CC3)cc2)c1`, for which the INHIBITION was 11.63%.
Then `CN(C)c1cc(CNC(=O)c2cnccn2)ccn1`, with -14.75%; and `CC(Cn1cccn1)n1cnc2cccc(Cl)c2c1=O` (configuration not stated), with 33.52%.
For `CCC(CC)C(=O)NCc1cn2cc(Br)ccc2n1` the value was -10.87%; for `COc1cccc2c1ccn2CCNC(=O)CC(C)C`, -55.67%.
For `Cn1ccnc1CN1CCC2(CC1)CN(c1cncnc1)C(=O)CO2` the value was 7.71%.
In the case of `CC(C)NC(=O)N1CCCC2(CCCCN2)C1` (configuration not stated), the INHIBITION is 21.75%.
Then `COCCCN1CCN(c2ncnc3nc(C)cc(C)c23)CC1`, with 19.27%; and `Cc1cnn(C2CCCN(C(=O)c3ccc(O)nc3)C2)c1` (configuration not stated), with 45.83%; and `O=C(c1ccc[nH]1)N1CCCC2(CCN(c3ccsc3)C2=O)C1` (configuration not stated), with 26.92%.
For `CS(=O)(=O)N1CCCn2nc(CNc3ncccn3)cc2C1` the value was 51.19%; for `O=C(Cn1cc(-c2ccccc2)ncc1=O)Nc1ncc[nH]1`, -80.35%.
On to `O=C(Cn1nc(Br)nc1Br)N1CCCC1`, for which the INHIBITION is recorded as -14.58%.
Then `COc1ccc2c(=O)ccn(CC(=O)O)c2c1`, with 16.54%; and `Cc1cc(-c2cnc(NCc3ccc4c(c3)OCO4)nc2C(C)C)on1`, with -0.95%; and `O=C(NC1CCS(=O)(=O)c2ccccc21)c1sccc1C1CC1` (configuration not stated), with -10.14%.
For `COc1ccccc1CN1C[C@@H]2COC[C@]2(COCc2ccncc2)C1`, the INHIBITION stood at 38.11%.
`CC1CN(C)CCN1C(=O)c1ccn(-c2ccccc2)n1` (configuration not stated): the INHIBITION was 23.42%.
For `CN(C)C1CCN(C(=O)CCc2cc(Br)cs2)CC1` the value was 41.05%; for `CCOC[C@@H]1CC[C@H]2[C@H](CCN2C(=O)c2ccncc2F)O1`, 50.61%.
Then `CC(C)CNC(=O)C1=NOC2(CCN(Cc3ccc(C(C)C)cc3)C2)C1` (configuration not stated), with 32.09%; and `Cc1ccn(CC(=O)NCCCOc2ccccc2F)c(=O)c1`, with 15.2%; and `Cc1nccn1C1CCCN(C(=O)c2ccc(N(C)C)nc2)C1` (configuration not stated), with 55.7%.
Then `Nc1cc2c(nn1)CCN(C(=O)c1cccc3c1OCO3)C2`, with 4.55%.
As for `CC(C)[C@@H]1CN(C(=O)NCc2ccco2)C[C@H]1NS(=O)(=O)N(C)C`, the INHIBITION is on record as 28.95%.
Consider `Cc1nc[nH]c1CN(Cc1ccc(F)cc1)C1CC(C)(C)NC(C)(C)C1`, for which the INHIBITION is -24.35%.
